Source: PubChem
FAS-TE inh = blocks the thioesterase domain of human fatty acid synthase; recombinant FAS-TE, OMFH fluorogenic substrate, fluorescence endpoint; inhibition, % at 15 µM; hit rate 0.67% among 360,000; AID 602261;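 active = compounds whose normalised, plate-corrected inhibition of enzyme fluorescence in the single-dose primary screen is 50% or more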
ATG4B inh = inhibitors of human ATG4B cysteine protease | ATG4B cleavage of LC3-PLA2, NBD-HPC fluorescence, 1 h | inhibition, % at 8.33 µM | hit rate 0.51% among 340,000 | AID 504462; in the data active = inhibition above about 40%
NadD inh = NadD (S. aureus) enzyme inhibition; purified NadD enzyme, colorimetric absorbance read-out; inhibition, % at 20 µM; hit rate 0.78% among 360,000; in the data active = inhibition above about 26%
Calb FLC = affects C. albicans growth with fluconazole | AID 1979 | hit rate 0.57% among 300,000 | C. albicans CaCi-2 (fluconazole-resistant clinical isolate) + fluconazole, Alamar Blue growth, 48 h | growth inhibition, % (no concentration beside the values);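 active = growth inhibition above about 58% in most replicates, limit read from the data, passing the limit was not always enough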;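 also: all wells also contain fluconazole at 8 µg/ml as a sub-toxic cotreatment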
Mot1-301 SUMO = SUMOylation pathway inhibition by Mot1-301 growth rescue; S. cerevisiae Mot1-301 growth rescue, ATP luminescence, 38.5C; percent above DMSO median, 100 means doubled; growth rescue, % at 18.8 µM; hit rate 1% among 320,000;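 active = every valid replicate shows activation above 250% relative to neutral control wells; inactive = the rest, any valid replicate at or below 250%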
Yeast Mot1 SUMO = SUMO pathway inhibitors in yeast Mot1-301 growth; S. cerevisiae Mot1-301 galactose growth, ATP luminescence, 24 h; -100 = growth of slx-deleted rescue strain; growth activity, percent, % at 42 µM; 2,300 tested, under 10 active; shares compounds with Mot1-301 SUMO;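 active = Signal drops as the depositor expects, and the fitted half-maximal dose is no more than ten times the top valid tested dose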;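 also: more negative values mean stronger growth rescue toward the control strain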
ATG4B conf = ATG4B (human) inhibition, single-dose confirmed | shares compounds with ATG4B inh | ATG4B protease fluorescent substrate cleavage assay | inhibition, % at 8.33 µM | hit rate 92% among 320 | AID 504757; in the data active = inhibition above about 39%
PLA2 counter = PLA2 (human) inhibition in ATG4B counter-screen; shares compounds with ATG4B inh; purified PLA2, NBD-C6-HPC fluorescence, 45 min; AID 588402; inhibition, % at 8.33 µM; hit rate 66% among 1,600; in the data active = inhibition above about 50%
NadD inh conf = confirmation of Staphylococcus aureus NadD inhibitors | purified S. aureus NadD, colorimetric enzyme assay | hit rate 13% among 2,000 | shares compounds with NadD inh | inhibition, % at 20 µM; in the data active = inhibition mostly above about 42%, no sharp cut-off; inactive = mostly below about 42%
A number is an active result. Rows were chosen to be rich in hits. Some 3.1% of all compounds tested hit in one or more screens of this group.

For Cc1sc(-n2c(C)cc(C=C3C(=O)NC(=O)NC3=O)c2C)c(C#N)c1C the results were ATG4B inh inactive, Calb FLC inactive, Mot1-301 SUMO 486.3 and Yeast Mot1 SUMO inactive.
`Cc1cc(/C=C2\C(=O)NC(=O)N(c3ccc(Cl)cc3)C2=O)c(C)n1-c1sc2c(c1C#N)CCCC2` gave FAS-TE inh inactive, ATG4B inh 43.3, NadD inh 46.7, Calb FLC inactive, Mot1-301 SUMO inactive, ATG4B conf 63.0 and PLA2 counter inactive.
CCc1ccc(-c2nn(Cc3ccccc3)cc2C=O)cc1 was read as FAS-TE inh inactive, ATG4B inh 67.5, NadD inh inactive, Calb FLC inactive, Mot1-301 SUMO inactive and PLA2 counter 83.3.
C[n+]1c(-c2ccccc2)cc(CCCCc2cc(-c3ccccc3)[n+](C)c(-c3ccccc3)c2)cc1-c1ccccc1 was read as FAS-TE inh inactive, ATG4B inh inactive, NadD inh 40.1, Calb FLC 111.1, Mot1-301 SUMO 368.5, Yeast Mot1 SUMO inactive and NadD inh conf inactive.
For CCS(=O)(=O)Nc1cccc(C(=C2CCCCC2)c2cnc[nH]2)c1 the results were FAS-TE inh inactive, ATG4B inh inactive, NadD inh inactive and Mot1-301 SUMO inactive.
CCC(CO)(C(=O)OC1CC2CCC(C1)N2C)c1ccccc1 (configuration not stated) was read as FAS-TE inh inactive, ATG4B inh inactive, NadD inh inactive, Calb FLC inactive and Mot1-301 SUMO inactive.
For C=CCC1(CCCCC)C(=O)NC(=S)NC1=O the results were FAS-TE inh inactive, ATG4B inh inactive and NadD inh inactive.
CCN1C[C@@]2(COC)C3[C@@H](OC)[C@H]4[C@@H]1[C@@]3(C1C[C@@]3(O)[C@H](OC(=O)c5ccccc5)C1[C@]4(OC(C)=O)[C@@H](O)[C@H]3OC)[C@@H](OC)C[C@H]2O (some centres not stated) was read as FAS-TE inh inactive, ATG4B inh inactive, NadD inh inactive and Mot1-301 SUMO inactive.
For Cc1cc(/C=C2\C(=O)NC(=O)N(c3cccc(F)c3)C2=O)c(C)n1-c1ccc(C(=O)O)c(Cl)c1 the results were FAS-TE inh inactive, ATG4B inh inactive, NadD inh inactive, Calb FLC inactive and Mot1-301 SUMO inactive.
Screening COc1ccc(-n2c(/C=C/c3ccc(O)c(O)c3)nc3ccccc3c2=O)cc1 returned FAS-TE inh inactive, ATG4B inh 49.4, NadD inh inactive, Calb FLC inactive, Mot1-301 SUMO inactive and PLA2 counter 51.6.
For CC1=CC2OC3CC4OC(=O)C=CC=CC(C(C)O)OCC(O)C5(C)OC5C(=O)OCC2(CC1O)C4(C)C31CO1 (configuration not stated) the results were FAS-TE inh inactive, ATG4B inh inactive and NadD inh inactive.
`CC1CCN(S(=O)(=O)c2ccc(NN=C(C#N)C#N)cc2)CC1` gave Mot1-301 SUMO inactive.
`COC(=O)C1=C(c2ccc(F)cc2OCc2ccccc2)C[C@@H]2CC[C@H]1N2C(=O)NCc1ccccc1Br` gave FAS-TE inh inactive, ATG4B inh 64.2, NadD inh inactive, Mot1-301 SUMO inactive and PLA2 counter 79.5.
For Cc1cc(C=C2C(=O)NC(=O)NC2=O)c(C)n1-c1cccnc1 the results were FAS-TE inh inactive, ATG4B inh inactive, NadD inh inactive, Calb FLC inactive and Mot1-301 SUMO inactive.
`O=Cc1cn(Cc2c(F)cccc2Cl)nc1-c1ccccc1` gave FAS-TE inh inactive, ATG4B inh inactive, NadD inh inactive, Calb FLC inactive and Mot1-301 SUMO inactive.
For Cc1ccc(-c2cc(-c3ccccc3)cc(-c3ccccc3)[n+]2-c2ccc(C(=O)O)cc2)cc1 the results were FAS-TE inh inactive, ATG4B inh inactive, NadD inh inactive, Calb FLC inactive and Mot1-301 SUMO inactive.
